Structures can show the parent of a compound that is named as a salt.
The molecules below were run on MOLM14 (assay: cell viability relative to vehicle control; higher = less cytotoxic). Conditions: 10 µM; SRSF2 genotype: SRSF2 wt/wt.
In short: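 Each screen used CRISPR-edited mutant and wild-type clones from four leukaemia lines. Compounds were acoustically dispensed at a single 10 µM dose, and CellTiter-Glo luminescence was read after 48 h with the supernatant first removed. Viability was analysed in Genedata Screener and given as percent of the on-plate vehicle control.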
Work on `CCCSc1nc(N[C@@H]2C[C@H]2c2ccc(F)c(F)c2)c2nnn([C@@H]3C[C@H](OCCO)[C@@H](O)[C@H]3O)c2n1` [Ticagrelor] yielded a cell viability of 85.9%. `O=[N+]([O-])c1cn2c(n1)OC[C@@H](OCc1ccc(OC(F)(F)F)cc1)C2` gave a cell viability of 97.5%. `Cn1cncc1[C@@](N)(c1ccc(Cl)cc1)c1ccc2c(c1)c(-c1cccc(Cl)c1)cc(=O)n2C` [Tipifarnib (Zarnestra)] gave a cell viability of 20.2%. Molecule `CCN1CCN(C(=O)N[C@@H](C(=O)N[C@@H]2C(=O)N3C(C(=O)O)=C(CSc4nnnn4C)CS[C@H]23)c2ccc(O)cc2)C(=O)C1=O` [Cefoperazone (Cefobid)] has a cell viability of 97.3%. `C[C@]1(O)C[C@@H](c2nc(-c3ccc4ccc(-c5ccccc5)nc4c3)c3c(N)nccn32)C1` [OSI-906 (Linsitinib)] gave a cell viability of 82.2%. `O=c1c(O)c(-c2ccc(O)c(O)c2)oc2cc(O)ccc12` [Fisetin (Fustel)] showed a cell viability of 103%. For `CC1(C)[C@@H](O)CC[C@]2(C)[C@H]3C(=O)C=C4[C@@H]5C[C@@](C)(C(=O)O)CC[C@]5(C)CC[C@@]4(C)[C@]3(C)CC[C@@H]12` [Enoxolone (Glycyrrhetin)], the cell viability was 103%. `OCCN1C[C@H](O)[C@@H](O)[C@H](O)[C@H]1CO` [Miglitol (Glyset)] gave a cell viability of 106%. `CC(OC(=O)OC1CCCCC1)OC(=O)C1=C(CSc2nnnn2CCN(C)C)CS[C@@H]2[C@H](NC(=O)Cc3csc(N)n3)C(=O)N12` (stereo partly specified) [Cefotiam Hexetil Hydrochloride] was tested, and the cell viability was 94.3%. Work on `COc1ccc(-c2nc(-c3cc(C(F)(F)F)cc(C(F)(F)F)c3)n(Cc3ccc(C(N)=O)cc3)c2-c2ccc(OC)cc2)cc1` [Apoptozole] yielded a cell viability of 90.3%. `Nc1ncnc2c1nc(Br)n2[C@@H]1O[C@@H]2COP(=O)(O)O[C@H]2[C@H]1O` [8-Bromo-cAMP] gave a cell viability of 60%. For `Cc1noc(NS(=O)(=O)c2ccc(N)cc2)c1C` [Sulfisoxazole], the cell viability was 103%. `COC(=O)c1ccccc1O` [Methyl salicylate] showed a cell viability of 104%. Molecule `CC(C)C(NC(=O)c1ccc2ccccc2n1)C(=O)NC(CC(=O)O)C(=O)COc1c(F)cccc1F` (stereo unspecified) has a cell viability of 99.8%. With `O=C(O)c1ccco1` [2-Furoic acid] the cell viability was 101%. With `c1cn2cc(-c3ccc4cn[nH]c4c3)nc(Nc3ccc(N4CCOCC4)cc3)c2n1` [Entospletinib (GS-9973)] the cell viability was 95.6%. For `COc1cc(CO)cc(OC)c1O` [4-Hydroxy-3,5-dimethoxybenzyl alcohol], the cell viability was 102%. `O=c1nc(N2CCOCC2)oc2c(-c3cccc4c3sc3ccccc34)cccc12` showed a cell viability of 81.6%. `N[C@@H](CS)C(=O)O` [L-Cysteine HCl] showed a cell viability of 87.8%. With `Cc1cc(C)c(CNC(=O)c2cc(-c3ccc(N4CCN(C)CC4)nc3)cc3c2c(C)cn3C(C)C)c(=O)[nH]1` the cell viability was 83.3%. Work on `COc1ccc(C[C@@H]2c3cc(Oc4cc(C[C@@H]5c6cc(OC)c(OC)cc6CCN5C)ccc4O)c(OC)cc3CCN2C)cc1` [Neferine] yielded a cell viability of 109%. In the case of `CNC[C@H](O)c1ccc(O)c(O)c1` [Epinephrine bitartrate (Adrenalinium)], the cell viability is reported as 97.6%. Molecule `C=C(C)[C@@H]1CCC2=CC(=O)C[C@@H](C)[C@]2(C)C1` [Nootkatone] has a cell viability of 103%. `C[n+]1c2n(c(=O)c3ccccc31)CCc1c-2[nH]c2ccccc12` [Dehydroevodiamine hydrochloride] was tested, and the cell viability was 92.9%. Work on `Cn1cc(C(=O)Nc2ccc3c(c2)OCCO3)c2ccccc2c1=O` yielded a cell viability of 82.8%. `CC(CCC(=O)NCCS(=O)(=O)O)C1CCC2C3C(O)CC4CC(O)CCC4(C)C3CCC12C` (stereo unspecified) [Taurochenodeoxycholic acid] was tested, and the cell viability was 104%. Work on `CC(C)c1nc(CN(C)C(=O)N[C@@H](CCN2CCOCC2)C(=O)N[C@H](CC[C@H](Cc2ccccc2)NC(=O)OCc2cncs2)Cc2ccccc2)cs1` [Cobicistat (GS-9350)] yielded a cell viability of 98.3%. Molecule `CO/N=C(\C(=O)N[C@@H]1C(=O)N2C(C(=O)O)=C(CSc3nnnn3C)CS[C@H]12)c1csc(N)n1` [Cefmenoxime hydrochloride] has a cell viability of 98.8%. `CCCCOc1nc(N)c2c(n1)N(Cc1cccc(CN3CCCC3)c1)CC(=O)N2` showed a cell viability of 93.4%. `Cc1cc(/C=C2/SC(=S)NC2=O)c(C)n1-c1cccnc1` [Optovin] gave a cell viability of 90.5%. Work on `CN(C(Cc1ccc(OS(=O)(=O)c2cccc3cnccc23)cc1)C(=O)N1CCN(c2ccccc2)CC1)S(=O)(=O)c1cccc2cnccc12` (stereo unspecified) yielded a cell viability of 74.6%.

From the supplement of paper PMC10981050
